# Compound activity (PubChem BioAssay)
# AMA1-RON2 inh = qHTS for Inhibitors of AMA1-RON; Towards Development of Antimalarial Drug Lead: Primary Screen. AID 720542, 2013. actives 0.2% (n = 360,000). AlphaScreen AMA1-biotinylated RON2 peptide binding. Potency, µM (doses to about 58.2 µM), for inactives: at the top dose activity change, negative = inhibition, actives largely listed as inhibitors;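 further: 0% = vehicle wells and -100% = peptide control; nearly all actives have a fitted effect of over 45% in size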
#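 AMA1 (3D7) with his tag at 25 nM final met compounds first, then biotinylated RON2 peptide at 25 nM; detection used donor plus acceptor beads, 10 µg/mL apiece, read by AlphaScreen after 30 min at room temperature.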
# Sm TGR inh = qHTS Assay for the Inhibitors of Schistosoma Mansoni Peroxiredoxins; AID 485364, 2010; Schistosoma mansoni thioredoxin glutathione reductase (TGR), Q962Y6; Potency, µM (series often up to 114 µM), without a hit: at the top dose activity change, negative = inhibition, usual class: inhibitors; purified TGR, DTNB reduction, TNB absorbance 405 nm; actives 3% (n = 360,000); further: on the % scale 0 is the no-effect control and ±100 the full control effect; nearly all actives have a fitted effect of over 60% in size
#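 TGR 20 nM + NADPH 100 uM (dispensed conc.), cpd preinc 15 min RT; start with NADPH (500 uM addition) then DTNB (15 mM addition). Kinetic TNB absorbance, 405 nm filter. Four-parameter Hill fit across titration.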
# Pf growth 96h = Primary qHTS for delayed death inhibitors of the malarial parasite plastid, 96 hour incubation; P. falciparum luciferase reporter growth, 96 h; Potency, µM (series often up to 28.7 µM), for the others: at the top dose activity change, negative = inhibition, most hits filed as inhibitors; actives 6.9% (n = 320,000); AID 504834, 2011; further: on the % scale 0 is the no-effect control and ±100 the full control effect
#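 Compounds incubated with erythrocytes infected by luciferase-expressing P. falciparum (2% hematocrit, 0.05% parasitemia final) for 96 hours, 37 C in 5% CO2. Growth inhibition scored as decreased luciferase luminescence.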
# Pf growth 48h = Primary qHTS for delayed death inhibitors of the malarial parasite plastid, 48 hour incubation. Potency, µM (series often up to 28.7 µM), without a hit: at the highest dose activity change, negative = inhibition, most hits filed as inhibitors. AID 504832, 2011. P. falciparum luciferase growth in erythrocytes, 48 h. actives 5.9% (n = 310,000); further: on the % scale 0 is the no-effect control and ±100 the full control effect
#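 Here the parasites carry a stable luciferase gene and grow inside erythrocytes in Albumax-based RPMI medium with compound for one erythrocytic cycle. Activity is scored as loss of luminescent signal.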
# NS1 function inh = qHTS Assay for Inhibitors of Influenza NS1 Protein Function | actives 0.4% (n = 270,000) | Potency, µM (highest dose often 46.1 µM), for inactives: at the highest dose activity, positive = more growth | AID 2326, 2010; calls by dose curve; further: actives are rising curves; nearly all actives have a fitted effect of over 50% in size
#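 A cell-based growth assay was used: compounds that relieve NS1-induced slow growth of budding yeast raise OD600. Assay medium was yeast nitrogen base with ammonium sulphate and -URA supplement, pH 6.0, with 2% galactose.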
# Starred values were filed as active, the others as inactive; ? = inconclusive; · = no result given; [ ] = remark or other dose. A selection: hits, their analogues and other compounds. The true share with any hit is near 11%. Unless noted, the call rests on the fitted dose curve; in most records, active means well fitted curve in the direction sought with a large enough effect; inconclusive means small, poorly fitted or top-dose-only effect, or another doubt; inactive means no such curve, though single readings can be large; an effect the other way counts as inactive or inconclusive. Potency means the concentration at half of the fitted maximal effect.
SMILES,AMA1-RON2 inh,Sm TGR inh,Pf growth 96h,Pf growth 48h,NS1 function inh
CCC(C)N(C(=O)COc1ccccc1C(=O)NCc1ccccc1)C1CCS(=O)(=O)C1 (stereo not given),3%,3%,9.3µM*,?,-2%
CCCOc1ccccc1N/C(=N/c1nc(C)cc(C)n1)NC(=O)COc1ccc(OC)cc1,0%,4%,4.7µM*,·,7%
Cc1cccc(NC(=O)C(=O)NCCc2csc(-c3ccc(F)cc3)n2)c1C,·,5%,·,·,·
CCCCn1c(-c2ccco2)nc2ccccc2c1=O,-7%,56µM*,18%,-8%,-15%
COc1ccc2[nH]c(=O)c(CN(C3CCCCC3)C(c3nnnn3Cc3ccco3)C(C)C)cc2c1 (stereo not given),0%,13µM*,42%,13µM*,11%
Nc1cc(C(=O)OCC(=O)Nc2ccc(N3CCOCC3)cc2)ccc1Cl,14%,-15%,-26%,-8%,·
CC(C)C(c1nnnn1C(C)(C)C)N1CCC(Cc2ccccc2)CC1 (stereo not given),-7%,0%,51%,9.3µM*,?
CCOc1cc(/C=N\NC(=O)c2ccc(NC(=O)C(C)(C)C)cc2)ccc1OC(=O)c1cccc(C)c1,7%,11%,?,?,11%
O=C(Nc1ccc(N2CCOCC2)cc1)c1cc(-c2ccncc2)nc2ccccc12,0%,-1%,?,?,3%
Cc1cccn2c(=O)c(/C=C(\C#N)C(=O)NC3CCS(=O)(=O)C3)c(N3CCC(C(N)=O)CC3)nc12 (stereo not given),-10%,-6%,-1%,-23%,5%
CC1=CC(=Nc2c(C)n(C)n(-c3ccccc3)c2=O)C=CC1=O,·,2.8µM*,?,?,?
Cc1cc(C)nc(SCC(=O)N/N=C/c2cccn2-c2ccc(O)cc2)n1,-4%,4%,·,?,-1%
O=C(C1CC1)N1CCN(c2ccc(O)cc2)CC1,18%,-18%,?,?,16%
C[C@H](CO)N1C[C@H](C)[C@@H](CN(C)Cc2ccncc2)Oc2c(NS(=O)(=O)c3ccccc3)cccc2C1=O,21%,·,·,·,·
Cc1c(O)c(CN(C)C)cc2c1oc(=O)c1ccccc12,-5%,-34%,2.1µM*,4.1µM*,-40%
Cc1ccccc1/C=C/c1nc2ccccc2c(=O)n1CCc1ccccc1,-2%,-3%,-5%,13µM*,4%
CC(C)n1ncc2c(C(=O)Nc3cccc(S(=O)(=O)N(C)C)c3)cc(C3CC3)nc21,-2%[11.6 µM],-7%,?,12µM*,·
COc1ccc(OC)c(NC(=O)c2cc(-c3cc(C)c(C)cc3O)n[nH]2)c1,26%,6%,1.9µM*,2.6µM*,3%
Cn1c2ccccc2c2c(C(=O)O)cn(C3CCCC3)c(=O)c21,7%,2%,?,·,-6%
CCOc1ccc(S(=O)(=O)NC(C)(C)C)cc1-c1nc2c(C(C)(C)C)nn(C)c2c(=O)[nH]1,-8%,0%,-97%,4.7µM*,28%
CC(C)CCNC(=O)c1cnn2c(C(F)(F)F)cc(-c3ccco3)nc12,53%,20µM*,9.3µM*,?,2%
O=S(=O)(Nc1cccnc1)c1ccc(Br)c2ccccc12,8%,4%,?,14%,10%
COc1ccccc1N(C)S(=O)(=O)c1ccc(C(=O)Nc2nc(C)c(C(C)=O)s2)cc1,-5%,-1%,?,12µM*,·
C(=N\Nc1nncc2ccccc12)/c1ccccn1,97%,-6%,?,0.83µM*,-126%
CCCn1cc(S(=O)(=O)c2ccc(CC)cc2)c(=O)c2cc(F)c(N3CCN(C)CC3)cc21,·,4%,·,·,·
CCC1=C(c2cc(OC)c(OC)c(OC)c2)C2(CCCC2)C(=O)O1,1%,-19%,?,-25%,-14%
O=C(CCCN1C(=O)/C(=C/c2ccccc2Cl)SC1=S)N1CCCC1,-27%,8%,9.3µM*,?,-46%
CC(C)c1ccc(NC(=O)CSc2nc(=O)n(Cc3cccnc3)c3c2CCC3)cc1,·,-18%,·,·,·
CC1=NN(C(=O)c2csc(C)c2)C(O)(C(F)(F)F)C1 (stereo not given),65%,-2%,3%[5.75 µM],0%,-3%
CC(=O)c1c(C)[nH]c(C(=O)Nc2ccc(Cl)cc2F)c1C,-10%,6%,20%,63%,1%
